Source: PubChem BioAssay (Johns Hopkins Ion Channel Center)
The list is not random: actives were taken first. Their share in the collection is about 1.6%.
KCNQ2 enhance = enhances the rat KCNQ2 potassium channel; actives 0.54% (n = 310,000); AID 2239; B-score at 10 µM; O88943; CHO-K1 KCNQ2, FluxOR thallium flux fluorescence; hits give high values;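 active = fluorescence ratio B-score at least 3 SD of library B-scores, with initial fluorescence B-score within 3 of them, cut at about 5.3 in these data; same plate scores as AID 2156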;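 note: B-score of peak minus minimum over baseline fluorescence ratio after K+ and Tl+ stimulus; positive B-score means potentiation of KCNQ2 with more thallium influx and brighter signal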
Target sequence (O88943 whole entry, looked up): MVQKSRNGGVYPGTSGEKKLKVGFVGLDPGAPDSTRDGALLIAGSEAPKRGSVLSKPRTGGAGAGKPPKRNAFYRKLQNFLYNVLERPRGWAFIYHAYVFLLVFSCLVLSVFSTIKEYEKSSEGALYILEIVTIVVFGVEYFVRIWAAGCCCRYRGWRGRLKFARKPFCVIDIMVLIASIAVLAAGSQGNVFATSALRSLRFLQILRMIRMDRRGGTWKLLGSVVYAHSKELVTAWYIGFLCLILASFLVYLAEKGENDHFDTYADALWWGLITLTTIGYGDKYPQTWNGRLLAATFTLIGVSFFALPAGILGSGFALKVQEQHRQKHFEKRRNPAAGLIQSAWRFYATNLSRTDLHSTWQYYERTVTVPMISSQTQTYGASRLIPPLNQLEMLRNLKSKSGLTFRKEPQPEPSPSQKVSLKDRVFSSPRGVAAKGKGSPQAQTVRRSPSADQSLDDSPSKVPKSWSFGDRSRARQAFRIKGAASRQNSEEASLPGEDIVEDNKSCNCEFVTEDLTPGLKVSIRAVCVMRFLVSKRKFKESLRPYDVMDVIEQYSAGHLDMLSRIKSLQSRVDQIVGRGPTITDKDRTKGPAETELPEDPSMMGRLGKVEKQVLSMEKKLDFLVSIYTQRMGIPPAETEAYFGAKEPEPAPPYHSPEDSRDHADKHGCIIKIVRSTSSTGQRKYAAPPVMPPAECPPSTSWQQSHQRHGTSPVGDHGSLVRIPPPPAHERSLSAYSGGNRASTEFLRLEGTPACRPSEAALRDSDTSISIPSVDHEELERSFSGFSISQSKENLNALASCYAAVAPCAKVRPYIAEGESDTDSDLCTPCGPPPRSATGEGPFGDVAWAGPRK
KCNQ2 block = KCNQ2 (rat) channel inhibition; B-score at 10 µM; actives 1.1% (n = 310,000); CHO-K1 KCNQ2, FluxOR thallium flux, 20 min; hits give low values;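 active = fluorescence ratio B-score at most minus 3 library SDs, with starting brightness B-score within 2 library SDs, cut at about -5.5 in these data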
* = called active by the depositor; i = inactive; . = no result shown.

SMILES | KCNQ2 enhance | KCNQ2 block
CCOc1ccc(C(C)NC(=O)c2cccs2)cc1OCC (stereo not drawn) | 0.05 | i
COc1ccc2cc(C#N)c(SCC(=O)NNC(=O)Cc3ccccc3)nc2c1 | -6.2 | -6.2*
CC(=O)c1cccc(NC(=O)c2ccccc2N(C)S(=O)(=O)c2ccc(C)cc2)c1 | . | i
CCOC(=O)/C(=C/c1ccc(OC(=O)c2ccncc2)cc1)C(C)=O | -5.7 | -5.7*
C=CCn1c(SCc2c(C)noc2C)nc2ccccc2c1=O | . | i
COc1cc(CN2CCCC(C(=O)N3CCc4ccccc4C3)C2)cc(OC)c1OC (stereo not drawn) | . | i
CCOC(=O)C1=NN(C(=O)c2ccccc2)C(O)(c2ccc(C)cc2)C1 (stereo not drawn) | 3.8 | i
O=C(Oc1ccc(Br)cc1C(=O)/C=C/c1ccccc1F)c1ccco1 | -7.2 | -7.2*
O=C(CCc1nnc(C2CCCCC2)o1)N1CCC(Oc2cccnc2)CC1 | 1.9 | i
CC(=N\NC(=O)c1ccccc1)/C(=N/O)C(=O)Nc1ccccc1 | . | i
Cc1oc(-c2ccc(Cl)cc2)nc1CS(=O)CC(=O)NC1CCCC1 (stereo not drawn) | 0.43 | i
CCOC(=O)CCNC(=O)c1ccc2nc(C3CCCCC3)oc2c1 | 2 | i
CN(C(=O)CCS(=O)(=O)c1cc2c(cc1Cl)NC(=O)CO2)C1CCCCC1 | 0.04 | i
O=C(/C=C/c1cn(-c2ccccc2)nc1-c1cccc(Cl)c1)N1CCN(c2ccccn2)CC1 | -5.7 | -5.7*
Cc1[nH]c(C)c(S(=O)(=O)NCc2ccc(OC(C)C)cc2)c1C(=O)N1CCCC1 | -5.7 | -5.7*
COc1ccc(C(=O)Nc2ccccc2-c2ccccc2)cc1Cl | -6.2 | -6.2*
Cc1cc(C)n(-c2nc3ccccc3c(=O)n2OCCOc2ccccc2)n1 | -5.6 | -5.6*
CC(=O)c1cnc2c(-c3ccc(Cl)cc3)c(C)nn2c1C | -5.8 | -5.8*
CN(C)c1cccc(/C=C(\C#N)c2ccccc2)c1 | -5.7 | -5.7*
COc1cccc(-n2c(SCC(=O)NCc3cccs3)nc3ccccc3c2=O)c1 | . | i
O=C(/C=C/c1ccccc1)OCCN1C(=O)c2ccccc2C1=O | 0.51 | i
COc1ccccc1N1CCN(C(=O)c2oc3ccc(F)cc3c2C)CC1 | -6.5 | -6.5*
COc1ccc(CCNC(=O)CSc2ccc(-c3cccs3)nn2)cc1OC | 1.5 | i
COC(=O)Cc1ccc(N(Cc2ccccc2F)S(=O)(=O)c2ccc(C)cc2)cc1 | -6.6 | -6.6*
COc1ccc(N=C2S/C(=C\c3ccc(Cl)c([N+](=O)[O-])c3)C(=O)N2CCN(C)C)cc1 | -5.6 | -5.6*
SMILES | KCNQ2 enhance | KCNQ2 block
CCCCC1(Cc2ccc([N+](=O)[O-])cc2)C(=O)N(c2ccccc2)N(c2ccccc2)C1=O | -6 | -6*
COc1ccc2[nH]c3c(c2c1)CCN1C(=O)N([C@@H](C)C(=O)NC2CCCCC2C)C(=O)[C@]31C (stereo partly drawn) | . | i
CCn1ccnc1CN(C)Cc1cn(-c2cc(C)ccc2C)nc1-c1ccccc1 | -8.2 | -8.2*
COC(=O)c1ccc(-n2c(C)ccc2-c2ccccc2)cc1 | -6.6 | -6.6*
O=C(O)CC(Cc1ccccc1)(C(=O)O)c1ccccc1 (stereo not drawn) | 1.2 | i
CCN(Cc1ccncc1)Cc1ccc(Br)cc1 | . | i
CC(C(=O)NCC1CCCCC1)N(C)Cc1ccc(Br)cc1 (stereo not drawn) | . | i
COc1ccc(CC(=O)Nc2ccccc2N2CCOCC2)cc1OC | 0.11 | i
O=C(Cc1coc2cc3c(cc12)CCC3)NC1CCCCCCC1 | 12* | i
O=C(Nc1ccc2c(c1)OCCO2)N1CCN(Cc2ccccc2)CC1 | . | i
CCOc1ccc(OCc2ccc(C(=O)N3CCc4ccccc4C3)o2)cc1 | -6.1 | -6.1*
O=C(c1cccc(Cl)c1)N1CCC(c2nc3ccccc3[nH]2)CC1 | 0.82 | i
Cc1ccc(/C=C/C(=O)N2CCN(c3ncccn3)CC2)o1 | 8.9* | i
Oc1c(Br)cc(Br)cc1C=Nc1ccc2c(c1)OCCO2 | 2.9 | i
O=C(CN(C(=O)c1cc2c(s1)CCC2)C1CCCC1)NCc1cccs1 | -7.1 | -7.1*
COc1ccc(C(=O)NCC(c2ccco2)N2CCc3ccccc3C2)cc1 (stereo not drawn) | . | i
Cc1cccc(OCc2nnc(SCC(=O)O)n2-c2ccccc2)c1 | 0.19 | i
O=C(Nc1cnn(C23CC4CC(CC(C4)C2)C3)c1)c1cc(-c2ccccc2)on1 | 0.83 | i
O=C(NC1=C(Nc2ccc(Cl)cc2)C(=O)c2ccccc2C1=O)c1ccccc1 | . | i
COCCN(C(=O)COC(=O)Cc1coc2cc3c(cc12)CCC3)c1c(N)n(Cc2ccccc2)c(=O)[nH]c1=O | . | i
O=C(NC(Cc1c[nH]c2ccccc12)C(=O)OCC(=O)c1cccc2ccccc12)c1cccs1 (stereo not drawn) | . | i
COc1ccc(N2CCN(C(=S)NCc3ccccc3)CC2)cc1 | 1.2 | i
O=C(CSc1nncs1)Nc1ccc(Cl)cc1C(F)(F)F | . | i
Cc1ccc(C(=O)Nc2cccc3ccccc23)cc1 | 0.99 | i
CC12CCC(=O)N1C(C(=O)Nc1ccc(Cl)c(Cl)c1)CS2 (stereo not drawn) | . | i
SMILES | KCNQ2 enhance | KCNQ2 block
Cc1ccccc1-c1nnc(SCC(=O)NC2CCCC2)n1C | . | i
COc1ccc(N(CC(=O)NCc2ccco2)C(=O)CCC(=O)Nc2nccs2)cc1 | . | i
COc1ccc([C@H]2[C@H]3C=CC[C@@H](C)[C@@H]3C(=O)N2Cc2ccccc2)cc1Cl | . | i
O=C(Cn1cncn1)c1ccc(F)cc1F | 1.2 | i
Oc1ccc2ccccc2c1CN1CCN(c2ccccc2F)CC1 | 13* | i
CCOC(=O)c1c(C)n(C)c2ccc(OC)c(NC(=O)CCN3CCC(Cc4ccccc4)CC3)c12 | 1.8 | i
Cc1ccccc1-n1nc2c(c1NC(=O)c1ccc(Br)o1)CSC2 | -5.9 | -5.9*
CCn1c(CC(=O)Nc2ccc(C)cc2)nnc1SCC(=O)NCc1ccccc1 | . | i
CCOC(=O)c1cc(C(C)(C)C)oc1CN | 0.39 | i
O=C(CSC1=NS(=O)(=O)c2ccccc2N1)NCc1ccc(F)cc1 | . | i
Cc1ccc(S(=O)(=O)c2c(C)cc(C)nc2Oc2cccc(C)c2C)cc1 | . | i
Cc1ccc(OCC(=O)NC2CCSc3ccccc32)cc1 (stereo not drawn) | -5.9 | -5.9*
CCOCCOC(=O)C1=C(C)NC2=C(C(=O)CC(c3cccs3)C2)C1c1ccsc1 (stereo not drawn) | . | i
O=C(Nc1cccc(Cl)c1)c1cccc(N2C(=O)C3CC=CCC3C2=O)c1 (stereo not drawn) | -6 | -6*
Nc1cc(=O)[nH]c(SCC(=O)Nc2ccc(Oc3ccccc3)cc2)n1 | 1.1 | i
O=C(Nc1ccc(N2C(=O)CCC2=O)cc1Cl)c1cccs1 | . | i
C/C(=N\NC(=O)c1ccoc1C)c1cccc2ccccc12 | 12* | i
CNc1cncc(C(=O)O)c1 | 1.4 | i
Cc1nc(C(=O)Nc2ccc(Cl)cc2Cl)nn1-c1cc(OC(C)C)c(Cl)cc1Cl | . | i
CCOc1c(Cl)cc(C(=O)Nc2ccccc2-c2ccccc2)cc1Cl | . | i
